Screening data as filed in PubChem.
TDP1 inh – TDP1 (human) enzyme inhibition; AID 485290; Q9NUW8; recombinant TDP1, AlphaScreen DNA substrate cleavage; Potency, µM (top dose mostly 130 µM), actives largely listed as inhibitors; 0.28% of 350,000 active; note: nearly all actives have a fitted effect of over 40% in size
Target sequence (Q9NUW8 whole entry, looked up): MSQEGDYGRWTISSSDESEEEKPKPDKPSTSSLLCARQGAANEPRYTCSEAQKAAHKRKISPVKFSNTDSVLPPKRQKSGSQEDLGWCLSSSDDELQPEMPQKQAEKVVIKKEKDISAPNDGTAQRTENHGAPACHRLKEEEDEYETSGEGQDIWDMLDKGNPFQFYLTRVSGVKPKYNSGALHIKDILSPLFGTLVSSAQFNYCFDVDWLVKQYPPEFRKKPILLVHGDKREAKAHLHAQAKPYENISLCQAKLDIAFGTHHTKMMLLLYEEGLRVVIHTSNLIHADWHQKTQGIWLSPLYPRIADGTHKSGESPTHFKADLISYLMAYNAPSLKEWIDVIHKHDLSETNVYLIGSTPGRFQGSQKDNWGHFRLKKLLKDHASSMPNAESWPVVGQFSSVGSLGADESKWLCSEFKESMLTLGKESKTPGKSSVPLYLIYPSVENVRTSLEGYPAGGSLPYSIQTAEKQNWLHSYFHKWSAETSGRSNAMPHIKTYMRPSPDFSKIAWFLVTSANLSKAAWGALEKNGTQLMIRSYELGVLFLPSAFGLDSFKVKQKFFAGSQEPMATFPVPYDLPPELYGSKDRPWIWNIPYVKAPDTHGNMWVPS
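Signal: AlphaScreen proximity between streptavidin donor and anti-FITC acceptor beads on intact substrate. Reaction: Tdp1 1 nM, substrate 15 nM final, 5 min RT after 15 min compound preincubation.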
DT40 TDP1 CPT – growth inhibition of DT40 Tdp1-/-;hTDP1 cells with camptothecin (screen for TDP1 inhibitors); 12% of 420,000 active; chicken DT40 Tdp1-/-;hTDP1 cells + 20 nM CPT, ATP luminescence, 48 h; AID 686979; Potency, µM (highest dose often 46.2 µM), most hits filed as inhibitors; note: nearly all actives have a fitted effect of over 55% in size
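Chicken DT40 Tdp1-/- cells stably complemented with human TDP1 were seeded at 400 cells/well in medium containing 20 nM camptothecin, exposed to pin-transferred compounds, and grown at 37 °C for at least 48 hr. Viability was read as ATP luminescence.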
DT40 TDP1 no CPT – qHTS for Inhibitors of human tyrosyl-DNA phosphodiesterase 1 (TDP1): qHTS in cells in absence of CPT; AID 686978, 2013; 15% of 420,000 active; Potency, µM (doses to about 46.2 µM), actives largely listed as inhibitors; DT40 Tdp1-/- hTDP1 cells, no CPT, ATP luminescence, 48 h; note: nearly all actives have a fitted effect of over 55% in size
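Growth kinetics read by CellTiter-Glo luminescence after ≥48 hr at 37 °C. Cells: DT40 Tdp1-/- stably carrying human TDP1, 400 per well, compound exposure in the absence of CPT (DMSO vehicle).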
ClpP mod – qHTS Assay for Activators of ClpP; ATP-dependent Clp protease proteolytic subunit (Bacillus subtilis (strain 168)), P80244; purified B. subtilis ClpP, FRET peptide cleavage, 20 min; Potency, µM (doses to about 57.5 µM); 1.9% of 340,000 active; active = well fitted falling curve with a large enough effect; inconclusive = small, poorly fitted or top-dose-only effect; inactive = no such curve, though single readings can be large or run the other way; note: the source files actives as falling curves though it sought activators and does not explain the sign; nearly all actives have a fitted effect of over 65% in size
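ClpP 10 microg/mL final, pH 8 Tris/KCl buffer with BSA, glycerol, Tween-20; compound pinned in; FRET-FV substrate; RT 20 min; Ex320/Em430; ΔFRET vs ADEP 5.8 microM, DMSO, no enzyme.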
A number is an active result; i = inactive; ? = inconclusive; nt = not tested or not shown. The list is not random: actives were taken first. Their share in the collection is about 17%. Unless noted, calls come from the whole dose curve; as a rule, active = well fitted curve in the direction sought with a large enough effect; inconclusive = small, poorly fitted or top-dose-only effect, or another doubt; inactive = no such curve, though single readings can be large; an effect the other way counts as inactive or inconclusive.

SMILES	TDP1 inh	DT40 TDP1 CPT	DT40 TDP1 no CPT	ClpP mod
CCOC(=O)c1ccc(CC(=O)c2ccc(O)cc2O)o1	i	?	13µM	i
COc1cccc(N2CCN(c3ncnc4onc(-c5ccc(F)cc5)c34)CC2)c1	i	i	i	i
CC(C)N1CCc2[nH]c(=S)[nH]c(=O)c2C1	i	?	16µM	i
Cc1ccc2nc(N(CCN(C)C)C(=O)C3CCN(S(=O)(=O)c4cccs4)CC3)sc2c1	nt	i	i	i
CCCn1c2ccccc2c2cnn(CC(=O)NC3CCN(Cc4ccccc4)CC3)c(=O)c21	i	16µM	?	i
CCCNC(=O)c1ccccc1NC(=O)COc1cccc2c1OC(C)(C)C2	i	?	18µM	i
Cc1ncoc1C(=O)N1CCCC(C(=O)c2ccc(-c3ccccc3)cc2)C1 (stereo unspecified)	i	18µM	23µM	i
CC(NC(=O)C(=O)Nc1c2c(nn1-c1ccccc1)CSC2)c1ccccc1 (stereo unspecified)	i	14.6µM	20.6µM	i
Cc1ccc(-c2nc(NC(=O)CSc3nc(C)nc4sc5c(c34)CCCC5)ns2)cc1	i	11.6µM	6.51µM	i
O=C(CN(c1cccc(C(F)(F)F)c1)S(=O)(=O)c1ccc(Cl)c([N+](=O)[O-])c1)NCc1ccc(F)cc1	i	16µM	16µM	i
CCN(CC)c1ccc(NC(=O)c2cccnc2)c(C)c1	i	?	?	i
COc1cc(C(=O)N2CCc3c([nH]c4ccccc34)C2c2ccccc2)cc(OC)c1OC (stereo unspecified)	i	7.31µM	6.51µM	i
CC1(C(=O)O)CCC2(C)CCC3(C)C(=CC(=O)C4C5(C)CCC(=O)C(C)(C)C5CCC43C)C2C1 (stereo unspecified)	nt	i	i	i
C=CCOc1ccc2nc(NC(=O)OC)[nH]c2c1	i	0.65µM	0.82µM	i
Cc1ccc2c(c1)c(N=NC(N)=S)c(O)n2Cc1ccccc1	i	4.11µM	3.26µM	25.1µM
COc1ccc(C(=O)NCCNc2nc3ccc(C)cc3cc2C#N)cc1OC	i	i	i	i
COc1cccc(OC)c1OCCN(C)C	i	i	i	i
O=C(NCC(c1cccnc1)N1CCN(c2ccc(F)cc2)CC1)c1ccc2c(c1)OCO2 (stereo unspecified)	i	16µM	8.2µM	i
CCN(CC)S(=O)(=O)c1ccc(C(=O)N(c2ccc(C)cc2)C2C=CS(=O)(=O)C2)cc1 (stereo unspecified)	i	i	i	nt
CC(C)CN(C(=O)CCCOc1ccc(Cl)cc1Cl)c1c(N)n(Cc2ccccc2)c(=O)[nH]c1=O	nt	?	25.9µM	i
COc1cc(C)ccc1OCCSc1nc2ccc(NC(=O)c3cccs3)cc2s1	i	?	16.4µM	?
Oc1c(C(c2cccc(Br)c2)N2CCCC2)sc2nc(-c3ccco3)nn12 (stereo unspecified)	i	i	i	i
COCCNC(=O)c1c(N)n(CCCn2ccnc2)c2nc3ccccc3nc12	i	i	i	16µM
CC1CCN(C(=O)CSc2nnc(-c3ccccc3F)o2)CC1	nt	i	i	nt
COc1ccc(NC(=O)c2nc3nc(C)cc(C(F)F)n3n2)c(C)c1	i	i	i	i
SMILES	TDP1 inh	DT40 TDP1 CPT	DT40 TDP1 no CPT	ClpP mod
Cc1csc(NC(=O)c2ccc(S(=O)(=O)N(C)c3ccccc3)cc2)n1	i	11.6µM	13µM	i
COc1ccc(C2C(=O)c3ccccc3C2=Nc2ccc(Br)cc2)cc1 (stereo unspecified)	i	?	i	i
CC(Nc1ccc(Cl)cc1)c1cc(Cl)ccc1O (stereo unspecified)	i	?	18µM	i
COc1ccc(OC)c(CNC(=O)c2nn(C)c3c2CSc2ccccc2-3)c1	i	21µM	?	i
COc1ccc(CCN(Cc2cc3cc(C)ccc3[nH]c2=O)C(=O)N2CCCC2)cc1OC	i	i	?	i
Cc1cccc(Cn2cc(/C=C/[N+](=O)[O-])c3ccccc32)c1	i	23µM	?	i
CCN(CC)S(=O)(=O)c1cccc(NC(=O)CN(C)C2CCCCC2)c1	i	?	15µM	nt
N#CCCn1c(=O)cnc2cnc(N3CCOCC3)nc21	nt	?	i	nt
Cc1ncc([N+](=O)[O-])n1CC(=O)Nc1ccccc1Cl	nt	i	i	i
O=C(Nc1ccccc1N1CCN(c2ccccc2)CC1)C12CC3CC(CC(C3)C1)C2	i	?	20.6µM	i
Cc1ccc(C(=O)NCCOc2cccc(C)c2)cc1	i	i	i	i
COc1ccc(-n2c(-c3ccc(Br)cc3)c[n+]3c2CCCCC3)cc1	i	1.84µM	1.84µM	nt
O=C(Nc1oc2ccccc2c(=O)c1-c1ccc(Cl)cc1)c1ccco1	i	i	i	i
CCSc1nnc(-c2cccc(S(=O)(=O)N(CC)CC)c2)n1Cc1ccccc1	i	11.2µM	17.8µM	i
